Compounds with a hit are over-represented: about 10% of the library has one in this group of screens.
GPT2 inh – inhibitors of human GPT2 alanine aminotransferase; actives 0.25% (n = 100,000); Q8TD30; Potency, µM (doses to about 57.7 µM), without a hit: top-dose activity change, negative = inhibition, usual class: inhibitors; AID 1671188; Recombinant GPT2, coupled pyruvate oxidase/HRP Amplex Red fluorescence; also: % is scaled to controls: 0 for no effect and ±100 for the full control effect; nearly all actives have a fitted effect of over 60% in size
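Fluorescence of coupled pyruvate oxidase/HRP/Amplex Red system (50uM Amplex, 30 min, dark) reports pyruvate formed by GPT2. Enzyme reaction: 10ng/uL GPT2, 2mM L-alanine, 250uM a-KG, 30 min room temperature, pH 7.5; 50uM AOA control.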
NPR1 antag – human Npr1 receptor antagonism; actives 1.6% (n = 76,000); AID 1347048; HEK293 hNpr1 GloSensor cGMP, ANP-stimulated luminescence; Potency, µM (highest dose often 46.3 µM), for the others: at the top dose activity change, negative = inhibition, usual class: inhibitors; calls by dose curve; also: % is scaled to controls: 0 for no effect and ±100 for the full control effect; nearly all actives have a fitted effect of over 60% in size
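HEK293 cells stably expressing human Npr1 and cGMP GloSensor pGS-40F, loaded 2 h with 2% GloSensor reagent, given compound 30 min at room temperature. Luminescence read before and 20 min after 0.1 nM hNppA.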
HEK293 tox – HEK 293 cell cytotoxicity. HEK 293 viability, ATP luminescence (CellTiter-Glo), 48-72 h. Potency, µM (doses to about 115 µM), for inactives: top-dose activity change, negative = cytotoxicity, usual class: inhibitors. actives 6.6% (n = 94,000); also: % is scaled to controls: 0 for no effect and ±100 for the full control effect; nearly all actives have a fitted effect of over 60% in size
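qHTS cytotoxicity; HEK 293, 250 cells/well; compound pinned; 48 or 72 hr, 37 degree Celsius, 5% CO2, 95% humidity; CellTiter-Glo, 10 min RT; luminescence (ATP).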
FLuc inh-1 – Photinus pyralis luciferase inhibition; P08659; purified P. pyralis luciferase, luminescence, biochemical; Potency, µM (doses to about 115 µM), hits mostly inhibitors; actives 2.5% (n = 76,000); AID 1347043; also: % is scaled to controls: 0 for no effect and ±100 for the full control effect; nearly all actives have a fitted effect of over 65% in size
Target sequence (P08659 whole entry, looked up): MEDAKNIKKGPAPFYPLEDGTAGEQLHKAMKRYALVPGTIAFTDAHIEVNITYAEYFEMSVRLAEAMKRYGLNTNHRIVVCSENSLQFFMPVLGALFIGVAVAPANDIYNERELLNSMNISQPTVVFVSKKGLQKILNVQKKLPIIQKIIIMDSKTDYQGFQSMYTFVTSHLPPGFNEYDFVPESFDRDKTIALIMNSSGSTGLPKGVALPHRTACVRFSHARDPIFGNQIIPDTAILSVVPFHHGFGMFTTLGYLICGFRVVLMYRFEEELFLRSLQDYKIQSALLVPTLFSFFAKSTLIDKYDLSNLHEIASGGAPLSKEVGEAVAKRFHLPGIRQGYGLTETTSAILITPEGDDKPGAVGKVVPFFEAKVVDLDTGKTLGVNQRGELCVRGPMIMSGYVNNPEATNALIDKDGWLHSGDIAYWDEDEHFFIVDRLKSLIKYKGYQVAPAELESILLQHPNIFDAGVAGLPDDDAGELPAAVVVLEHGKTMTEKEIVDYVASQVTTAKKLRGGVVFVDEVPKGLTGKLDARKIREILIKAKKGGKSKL
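Purified P. pyralis luciferase (10nM final) in 50mM Tris acetate pH 7.5, 10mM Mg acetate, 0.01% Tween-20, 0.05% BSA with 10uM D-luciferin and 10uM ATP. Compounds titrated qHTS. Luminescence imaged on CCD.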
NIH3T3 tox – cytotoxic compounds in NIH 3T3 cells | actives 4.3% (n = 94,000) | Potency, µM (top dose mostly 96.7 µM), without a hit: top-dose activity change, negative = cytotoxicity, usual class: inhibitors | NIH 3T3 viability, CellTiter-Glo ATP luminescence, 48-72 h; also: % is scaled to controls: 0 for no effect and ±100 for the full control effect; nearly all actives have a fitted effect of over 55% in size
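Cytotoxicity is measured as loss of cellular ATP: NIH 3T3 cells (400/well) are exposed to compound for 48 or 72 hr at 37 °C, then CellTiter-Glo luminescence is imaged after 10 min at room temperature.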
FLuc SDR no ATP – stabilizes firefly luciferase without ATP; shares compounds with FLuc inh-1; actives 7.8% (n = 1,300); Purified FLuc-C-HiBiT, Nano-Glo HiBiT luminescence, no ATP; Potency, µM (doses to about 32.7 µM), inactives show at the top dose activation (signal gain), hits mostly activators; also: nearly all actives have a fitted effect of over 55% in size
FLuc SDR ATP – firefly luciferase binding stabilization, ATP added. actives 8.7% (n = 1,300). shares compounds with FLuc inh-1. Potency, µM (series often up to 32.7 µM), for inactives: at the top dose activation (gain of signal), most hits filed as activators. AID 1963319. purified FLuc-C-HiBiT + ATP, HiBiT complementation luminescence;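 also: signal reports ligand binding via conformational change of the enzyme rather than luciferase catalysis; % of control where 0% means no effect; nearly all actives have a fitted effect of over 55% in size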
FLuc inh-2 – blocks firefly luciferase enzymatic activity | shares compounds with FLuc inh-1 | purified FLuc-C-HiBiT enzyme, luciferin luminescence | Potency, µM (doses to about 32.7 µM), without a hit: at the top dose activity change, negative = inhibition, actives largely listed as inhibitors | actives 42% (n = 1,300) | AID 1963320; also: % is scaled to controls: 0 for no effect and ±100 for the full control effect; nearly all actives have a fitted effect of over 70% in size
NPR1 antag cnf – confirmation of human Npr1 natriuretic peptide receptor antagonists | shares compounds with NPR1 antag | HEK293 hNpr1 cGMP GloSensor luminescence, ANP-stimulated | Potency, µM (highest dose often 57.6 µM), inactives show at the top dose activity change, negative = inhibition, usual class: inhibitors | actives 76% (n = 1,400) | AID 1347044; calls by dose curve; also: nearly all actives have a fitted effect of over 70% in size
Npr2 selectivity – hNpr2 antagonism, selectivity versus Npr1; HEK293 hNpr2 GloSensor cGMP luminescence, CNP-stimulated; shares compounds with NPR1 antag; actives 67% (n = 1,400); Potency, µM (series often up to 57.6 µM), without a hit: at the highest dose activity change, negative = inhibition, usual class: inhibitors; calls by dose curve; also: nearly all actives have a fitted effect of over 70% in size
FLuc inh counter – inhibits firefly luciferase, false Npr1 antagonist flag; shares compounds with NPR1 antag; purified FLuc enzyme, luminescence, Km substrate; Potency, µM (highest dose often 57.6 µM), inactives show at the top dose activity change, negative = inhibition, most hits filed as inhibitors; actives 0.7% (n = 1,400); AID 1347047; also: 0% is about no effect
GloSensor cGMP – counter-screen for Npr1 antagonists: GloSensor control cell line | shares compounds with NPR1 antag | HEK293 GloSensor cGMP, SNP-stimulated, luminescence | Potency, µM (top dose mostly 57.6 µM), for inactives: at the top dose activity change, negative = inhibition, hits mostly inhibitors | actives 69% (n = 1,400); calls by dose curve; also: % is scaled to controls: 0 for no effect and ±100 for the full control effect; nearly all actives have a fitted effect of over 70% in size
The depositor's hits bear a star; i = inactive; ? = inconclusive; . = not tested or not shown; [ ] = remark or other dose. Unless noted, calls follow the shape of the dose curve; as a rule, active = well fitted curve in the direction sought with a large enough effect; inconclusive = small, poorly fitted or top-dose-only effect, or another doubt; inactive = no such curve, though single readings can be large; an effect the other way counts as inactive or inconclusive. Potency is read from the fitted curve at half-maximal effect.

SMILES	GPT2 inh	NPR1 antag	HEK293 tox	FLuc inh-1	NIH3T3 tox	FLuc SDR no ATP	FLuc SDR ATP	FLuc inh-2	NPR1 antag cnf	Npr2 selectivity	FLuc inh counter	GloSensor cGMP
COc1ccc2c(c1)C1(CCN(C(=O)Nc3ccc4c(c3)OCCO4)C1)C(=O)N2C (centres undefined)	-3%	-15%	-29%	10µM*	-4%	22%	15%	?	.	.	.	.
Cn1cccc1C(=O)N1[C@H]2CC[C@@H]1c1cnc(-c3ccc(F)cc3)nc1C2	i	10µM*	16µM*	i	?	.	.	.	12µM*	15µM*	2%	14µM*
O=C(C1CCC1)N1[C@H]2CC[C@@H]1c1cnc(-c3ccc(F)cc3)nc1C2	i	18µM*	?	i	-43%	.	.	.	19µM*	19µM*	1%	15µM*
O=C(Nc1ccc2c(c1)OCCO2)c1cccn(Cc2ccccc2)c1=O	.	.	.	.	.	16%	11%	?	.	.	.	.
COc1ccc(-c2cc3c(cn2)CN(C)CCN3)cn1	i	-21%[70.6 µM]	-24%[230 µM]	6.3µM*	?	20%[65.7 µM]	15%[65.7 µM]	?	.	.	.	.
CC1=NOC2(CCCN(CC3CCCCC3)C2)C1 (centres undefined)	i	.	i	.	i	.	.	.	.	.	.	.
COc1ccc2c(c1OC)CN1CCc3cc4c(cc3C1C2)OCO4 (centres undefined)	-10%	.	.	.	.	.	.	.	.	.	.	.
COc1cc2c(cc1-c1ccc(N3CCN(C)CC3)nc1)NC(=O)C21CCN(C(C)=O)CC1	?	1%	-10%	i	?	.	.	.	.	.	.	.
O=C(Nc1ccccc1)Nc1ccc2n(c1=O)C[C@H]1C[C@@H]2CN(C(=O)c2ccccc2)C1	4%[88.5 µM]	-5%[70.6 µM]	?	14µM*	?	?	17%[49.3 µM]	?	.	.	.	.
COc1ccccc1-c1cc([C@H]2CN3CC[C@H]2C[C@@H]3CNS(C)(=O)=O)n(C)n1	-4%[88.5 µM]	7%[70.6 µM]	i	i	-13%[174 µM]	.	.	.	.	.	.	.
O=C(C1CCCCC1)N1[C@H]2CC[C@@H]1c1cnc(-c3ccc(F)cc3)nc1C2	-14%	6.3µM*	-34%	i	-30%	.	.	.	9.7µM*	11µM*	5%	9.7µM*
CCCN1CCNc2cc(Nc3ccccc3)ncc2C1	-3%[88.5 µM]	-1%[70.6 µM]	89µM*	6.3µM*	?	27%[65.7 µM]	19%[65.7 µM]	?	.	.	.	.
C[C@]12CC[C@H](O)C[C@@H]1CC[C@@H]1[C@@H]2CC[C@]2(C)[C@@H](C3=CC(=O)OC3)CC[C@]12O	i	.	.	.	.	.	.	.	.	.	.	.
O=C(c1ccccc1)N1C[C@@H]2C[C@H](C1)c1c(-c3cccnc3)ccc(=O)n1C2	?	-4%[70.6 µM]	-27%[172 µM]	i	-26%[174 µM]	.	.	.	.	.	.	.
Cc1ccc(S(=O)(=O)NC[C@H]2C[C@@H]3CCN2C[C@@H]3CN2CCCCC2)cc1	2%[88.5 µM]	4%[70.6 µM]	?	i	-23%[174 µM]	.	.	.	.	.	.	.
CCC(CC)c1cc([C@H]2CN3CC[C@H]2C[C@@H]3CNS(C)(=O)=O)nc(-c2ccncc2)n1	-5%	2%	-10%	i	-15%	.	.	.	.	.	.	.
Cc1ncc2c(n1)C[C@@H]1CC[C@H]2N1C(=O)Nc1ccc(C)c(F)c1	i	-9%	-18%	?	-25%	.	.	.	.	.	.	.
CN1CCNc2cc(Nc3ccc(F)cc3)ncc2C1	-2%[88.5 µM]	-14%[70.6 µM]	?	3.2µM*	?	26%[65.7 µM]	20%[65.7 µM]	20µM*	.	.	.	.
CCn1cc(-c2cc3c(cn2)CN(C)CCN3)cn1	.	.	.	.	.	16%[65.7 µM]	9%[65.7 µM]	?	.	.	.	.
COc1cc2c(cc1Oc1ccccc1)NC(=O)C21CCN(c2cnccn2)CC1	-2%[88.5 µM]	-21%[70.6 µM]	?	i	?	.	.	.	?	?	3%[86.2 µM]	?
O=C(c1ccsc1)N1[C@H]2CC[C@@H]1c1cnc(-c3ccc(F)cc3)nc1C2	i	8.9µM*	40µM*	i	-37%	.	.	.	14µM*	11µM*	-2%	12µM*
O=C(CC1CCCC1)N1[C@H]2CC[C@@H]1c1cnc(-c3ccccc3)nc1C2	-1%	5.6µM*	?	i	-27%	.	.	.	11µM*	12µM*	2%	11µM*
C=C[C@H]1CN2CC[C@H]1C[C@@H]2CNC(=O)c1ccc(N(C)C)cc1	i	6%[70.6 µM]	?	i	-21%[174 µM]	.	.	.	.	.	.	.
CC(=O)O[C@H]1C[C@]2(O)[C@@H]3CC[C@@H]4C[C@@H](O)CC[C@]4(C)[C@H]3CC[C@]2(C)[C@H]1c1ccc(=O)oc1	i	.	.	.	.	.	.	.	.	.	.	.
